Vaccinia mCherry: inhibitors of vaccinia virus infection (mCherry reporter signal); Vaccinia virus mCherry reporter infection, fluorescence; hit rate 0.63% among 310,000; Potency, µM (series often up to 36.5 µM), most hits filed as inhibitors; calls by dose curve; tested in A549 cells; note: nearly all actives have a fitted effect of over 35% in size
Pf growth 96h: P. falciparum growth inhibition at 96 hour, primary screen for plastid delayed-death inhibitors. P. falciparum luciferase reporter growth, 96 h. Potency, µM (doses to about 28.7 µM), most hits filed as inhibitors. hit rate 6.9% among 320,000
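96 h incubation, 37 C, 5% CO2, of luciferase-reporter P. falciparum-infected RBCs (2% hematocrit, 0.05% parasitemia final) with test compounds; endpoint luminescence.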
NS1 inh: inhibitors of influenza NS1 protein function | Potency, µM (doses to about 46.1 µM) | hit rate 0.4% among 270,000 | AID 2326; calls by dose curve; note: actives are rising curves; nearly all actives have a fitted effect of over 50% in size
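Growth recovery, yeast-based: influenza A NS1 expressed in S. cerevisiae causes slow growth, and suppressors are detected by OD600. The parent strain without NS1 is used as positive control.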
Pf growth 48h: P. falciparum growth inhibition at 48 hours (one generation). hit rate 5.9% among 310,000. Potency, µM (titrated, usually from 28.7 µM), hits mostly inhibitors. P. falciparum luciferase growth in erythrocytes, 48 h
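Luminescence readout; reporter = integrated firefly luciferase in P. falciparum. RBC culture at 2% hematocrit, 0.1% parasitemia final, 37 C/5% CO2; decreased signal taken as growth inhibition.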
HCV inh: blocks hepatitis C virus. Huh7.5.1 HCVcc-Cre infection, luciferase reporter, 44 h. Potency, µM (doses to about 41.8 µM), usual class: inhibitors. hit rate 3.4% among 340,000
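HCVcc-Cre virus at an moi near 0.5 was added right after compound to cells cultured 4 h from seeding (1,000 cells/well). Luciferase activity was determined 44 h later, 15 min after substrate addition at RT.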
Vaccinia Venus: inhibitors of vaccinia virus (Venus reporter) | Vaccinia virus Venus reporter expression, fluorescence | Potency, µM (series often up to 36.5 µM), most hits filed as inhibitors | hit rate 0.46% among 330,000; calls by dose curve; tested in A549 cells; note: nearly all actives have a fitted effect of over 30% in size
Hits are given with their value; [ ] = another dose, or the depositor's remark. Rows were chosen to be rich in hits. Some 11% of all compounds tested hit in one or more screens of this group. Unless noted, calls come from the whole dose curve; as a rule, active = well fitted inhibition curve with a large enough effect; inconclusive = small, poorly fitted or top-dose-only effect, or another doubt; inactive = no such curve, though single readings can be large or run the other way.

CCOc1cc(CNCc2cc(OC)cc(OC)c2)ccc1OC was read as Vaccinia mCherry inactive, Pf growth 96h inconclusive, NS1 inh inactive, Pf growth 48h inactive, HCV inh 0.562µM and Vaccinia Venus inactive.
Screening O=C(Nc1cccc(F)c1)Nc1ccc2c(c1)CCC2 returned Vaccinia mCherry inactive, Pf growth 96h 1.7µM, NS1 inh inactive, Pf growth 48h inactive, HCV inh inactive and Vaccinia Venus inactive.
For Cc1ccc(S(=O)(=O)Nc2ccccc2C=O)cc1 the results were NS1 inh inactive.
`O=C(Nc1cc(Sc2ccccn2)cc([N+](=O)[O-])c1)c1ccc([N+](=O)[O-])cc1` gave Vaccinia mCherry inactive, Pf growth 96h 3.3µM, NS1 inh inactive, Pf growth 48h 13µM, HCV inh inconclusive and Vaccinia Venus inconclusive.
For O=C1CCCc2[nH]c3cccc(/C(=C/c4ccccc4)c4ccccc4)c3c21 the results were Vaccinia mCherry inactive, Pf growth 96h 11.7µM, NS1 inh inactive, Pf growth 48h inactive, HCV inh inactive and Vaccinia Venus inactive.
COC(=O)Cc1ccc(NC(=S)N2CCN(c3cc(Cl)ccc3C)CC2)cc1 was read as Vaccinia mCherry inactive, Pf growth 96h inconclusive, NS1 inh inactive, Pf growth 48h inactive, HCV inh 10µM and Vaccinia Venus inactive.
Cc1c(C(=O)NCc2ccccn2)oc2c(Cl)cccc12 was read as Vaccinia mCherry inactive, Pf growth 96h inactive, Pf growth 48h inactive, HCV inh inactive and Vaccinia Venus inactive.
For O=C(NC1CCCc2ccccc21)c1cccc(S(=O)(=O)N2CCOCC2)c1 (stereo not given) the results were Vaccinia mCherry inactive, Pf growth 96h inactive, Pf growth 48h inactive, HCV inh inactive and Vaccinia Venus inactive.
C=CCSc1nc2ccccc2n1C(=O)/C=C/c1cc(OC)c(OC)c(OC)c1 was read as Pf growth 96h inactive, NS1 inh inactive, Pf growth 48h inconclusive and HCV inh 6.3µM.
O=C(Nc1cc(S(=O)(=O)N2CCCCC2)ccc1N1CCCCC1)c1ccncc1 was read as Pf growth 96h 8.3µM, NS1 inh inactive, Pf growth 48h 9.3µM and HCV inh inactive.
COc1ccccc1C(=O)NCC(=O)N/N=C/c1cc(Br)ccc1OC(=O)/C=C\c1ccco1 was read as Pf growth 96h inconclusive, NS1 inh inactive, Pf growth 48h inactive and HCV inh inconclusive.
Screening O=C1C=C(c2ccccc2Oc2ccccc2)C[C@@H](c2ccc3c(c2)OCO3)C1 returned Vaccinia mCherry inactive, Pf growth 96h inconclusive, Pf growth 48h 3.7µM, HCV inh inconclusive and Vaccinia Venus inactive.
Screening CCC(=O)N1CCc2cc(S(=O)(=O)N3CCN(c4cc(C)ccc4C)CC3)ccc21 returned Vaccinia mCherry inactive, Pf growth 96h 10µM, NS1 inh inactive, Pf growth 48h inactive, HCV inh inactive and Vaccinia Venus inactive.
For Cc1ccc(C)c(N2CCN(S(=O)(=O)c3ccc4c(c3)n(C)c(=O)c(=O)n4C)CC2)c1 the results were Vaccinia mCherry inactive and Vaccinia Venus inactive.
For Cc1ccc(-n2nc(C(=O)N3CCN(c4ccc(F)cc4)CC3)c(=O)n(C)c2=O)cc1 the results were Vaccinia mCherry inactive and Vaccinia Venus inactive.
Screening COc1ccc([C@H]2CC(=O)C=C(c3ccc(F)cc3OCc3ccccc3)C2)cc1 returned Vaccinia mCherry inactive, Pf growth 96h inactive, Pf growth 48h inconclusive, HCV inh inconclusive and Vaccinia Venus inactive.
Screening C=CCOC(=O)C1=C[C@@H](c2ccc(C(F)(F)F)cc2)C[C@@H](OCCCCO)O1 returned Vaccinia mCherry inactive, HCV inh inactive and Vaccinia Venus inactive.
CC(NCC(=O)Nc1ccccc1C(=O)NC1CC1)c1ccco1 (stereo not given) was read as Vaccinia mCherry inactive, Pf growth 96h inactive, Pf growth 48h 1.7µM, HCV inh inactive and Vaccinia Venus inactive.
For N/C(=N\OC(=O)C1CCCCC1)c1ccc(Br)cc1 the results were Vaccinia mCherry inactive, Pf growth 96h inactive, NS1 inh inactive, Pf growth 48h inactive, HCV inh inactive and Vaccinia Venus inactive.
For Cc1nc(NC(=O)c2ccc(OCC(C)C)cc2)sc1Cc1ccc2c(c1)OCO2 the results were Vaccinia mCherry inactive, Pf growth 96h inconclusive, NS1 inh inactive, Pf growth 48h inconclusive, HCV inh 14µM and Vaccinia Venus inactive.
